# According to publication PMC5540273 (PLoS ONE, 2017):
# Like-named read-outs stand apart in the source and are kept apart here.
# Tests used:
# MEK5 = test system: T1, MEK5; settings: concentration: 1 μM,replicates: in singlicate; n = 1
# T1 construct: gene MAP2K5
# MEK6 = test system: T2, MEK6; settings: concentration: 1 μM,replicates: in singlicate; n = 1
# T2 construct: gene MAP2K6
# MELK = settings: concentration: 1 μM,replicates: in singlicate; n = 1
# MERTK = settings: concentration: 1 μM,replicates: in singlicate; n = 1
# MET = settings: n = 1
# MINK = test system: T3, MINK; settings: concentration: 1 μM,replicates: in singlicate; n = 1
# T3 construct: gene MINK1
# MKK7 = settings: concentration: 1 μM,replicates: in singlicate; n = 1
# MKNK1 = settings: concentration: 1 μM,replicates: in singlicate; n = 1
# MKNK2 = settings: concentration: 1 μM,replicates: in singlicate; n = 1
# MLCK = test system: T4, MLCK; settings: concentration: 1 μM,replicates: in singlicate; n = 1
# T4 construct: gene MYLK3
# MLK1 = test system: T5, MLK1; settings: concentration: 1 μM,replicates: in singlicate; n = 1
# T5 construct: gene MAP3K9
# MLK2 = settings: concentration: 1 μM,replicates: in singlicate; n = 1
# MLK3 = settings: concentration: 1 μM,replicates: in singlicate; n = 1
# MRCKA = settings: concentration: 1 μM,replicates: in singlicate; n = 1
# MRCKB = test system: T6, MRCKB; settings: concentration: 1 μM,replicates: in singlicate; n = 1
# T6 construct: gene CDC42BPB
# MST1R = settings: concentration: 1 μM,replicates: in singlicate; n = 1
# MST1 = test system: T7, MST1; settings: concentration: 1 μM,replicates: in singlicate; n = 1
# T7 construct: gene STK4
# MST2 = test system: T8, MST2; settings: concentration: 1 μM,replicates: in singlicate; n = 1
# T8 construct: gene STK3
# MST3 = test system: T9, MST3; settings: concentration: 1 μM,replicates: in singlicate; n = 1
# T9 construct: gene STK24
# MST4 = settings: concentration: 1 μM,replicates: in singlicate; n = 1
# [1] = concentration: 1 μM,replicates: in singlicate
# 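Further: KINOMEscan kinase panel screen.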
smiles,measurement,setting,value
O=C(Nc1cccc(Oc2ccc3nccn3n2)c1)Nc1cccc(C(F)(F)F)c1,%Inh,MEK5,97%
same,%Inh,MEK6,0%
same,%Inh,MELK,10%
same,%Inh,MERTK,24%
same,%Inh,MET; [1],0%
same,%Inh,MINK,27%
same,%Inh,MKK7,0%
same,%Inh,MKNK1,8%
same,%Inh,MKNK2,0%
same,%Inh,MLCK,0%
same,%Inh,MLK1,0%
same,%Inh,MLK2,39%
same,%Inh,MLK3,0%
same,%Inh,MRCKA,0%
same,%Inh,MRCKB,0%
same,%Inh,MST1R,10%
same,%Inh,MST1,6%
same,%Inh,MST2,0%
same,%Inh,MST3,0%
same,%Inh,MST4,0%
CN1CCN(CCCNc2nccc(-c3c(-c4ccc(F)cc4)nn4cc(C(N)=O)ccc34)n2)CC1 [GW622475],%Inh,MEK5,42%
same,%Inh,MEK6,0%
same,%Inh,MELK,91.9%
same,%Inh,MERTK,49%
same,%Inh,MET; [1],32%
same,%Inh,MINK,71%
same,%Inh,MKK7,0%
same,%Inh,MKNK1,10%
same,%Inh,MKNK2,0%
same,%Inh,MLCK,0%
same,%Inh,MLK1,0%
same,%Inh,MLK2,16%
same,%Inh,MLK3,12%
same,%Inh,MRCKA,11%
same,%Inh,MRCKB,0%
same,%Inh,MST1R,36%
same,%Inh,MST1,28%
same,%Inh,MST2,15%
same,%Inh,MST3,33%
same,%Inh,MST4,0%
Cc1ccc2c(-c3ccnc(Nc4ccc(C(F)(F)F)cc4)n3)cnn2n1 [GW819776],%Inh,MEK5,33%
same,%Inh,MEK6,13%
same,%Inh,MELK,0%
same,%Inh,MERTK,26%
same,%Inh,MET; [1],5%
same,%Inh,MINK,18%
same,%Inh,MKK7,0%
same,%Inh,MKNK1,0%
same,%Inh,MKNK2,0%
same,%Inh,MLCK,0%
same,%Inh,MLK1,7%
same,%Inh,MLK2,35%
same,%Inh,MLK3,3%
same,%Inh,MRCKA,0%
same,%Inh,MRCKB,16%
same,%Inh,MST1R,0%
same,%Inh,MST1,13%
same,%Inh,MST2,39%
same,%Inh,MST3,0%
same,%Inh,MST4,0%
Cc1ccc(CC(=O)N2CCc3cc(-c4cn(C)c5ncnc(N)c45)ccc32)cc1 [GSK2634758],%Inh,MEK5,99.9%
same,%Inh,MEK6,0%
same,%Inh,MELK,7%
same,%Inh,MERTK,27%
same,%Inh,MET; [1],86%
same,%Inh,MINK,6%
same,%Inh,MKK7,18%
same,%Inh,MKNK1,0%
same,%Inh,MKNK2,52%
same,%Inh,MLCK,12%
same,%Inh,MLK1,15%
same,%Inh,MLK2,17%
same,%Inh,MLK3,24%
same,%Inh,MRCKA,0%
same,%Inh,MRCKB,9%
same,%Inh,MST1R,39%
same,%Inh,MST1,94.9%
same,%Inh,MST2,58%
same,%Inh,MST3,56%
same,%Inh,MST4,35%
COc1cccc(OC)c1C(=O)Nc1cccc(-c2nn3ccccc3c2-c2ccnc(Nc3cccc(F)c3)n2)c1 [GSK361065],%Inh,MEK5,93.2%
same,%Inh,MEK6,3%
same,%Inh,MELK,0%
same,%Inh,MERTK,50%
same,%Inh,MET; [1],34%
same,%Inh,MINK,0%
same,%Inh,MKK7,0%
same,%Inh,MKNK1,0%
same,%Inh,MKNK2,0%
same,%Inh,MLCK,2%
same,%Inh,MLK1,4%
same,%Inh,MLK2,10%
same,%Inh,MLK3,10%
same,%Inh,MRCKA,0%
same,%Inh,MRCKB,3%
same,%Inh,MST1R,23%
same,%Inh,MST1,20%
same,%Inh,MST2,61%
same,%Inh,MST3,7%
same,%Inh,MST4,0%
COC(=O)Nc1nc2cc(Oc3ccc(NC(=O)Nc4cc(C(F)(F)F)ccc4Cl)cc3)ccc2[nH]1.Cl [GW697465],%Inh,MEK5,78%
same,%Inh,MEK6,0%
same,%Inh,MELK,0%
same,%Inh,MERTK,96.3%
same,%Inh,MET; [1],84%
same,%Inh,MINK,0%
same,%Inh,MKK7,0%
same,%Inh,MKNK1,51%
same,%Inh,MKNK2,92.8%
same,%Inh,MLCK,0%
same,%Inh,MLK1,1%
same,%Inh,MLK2,0%
same,%Inh,MLK3,8%
same,%Inh,MRCKA,5%
same,%Inh,MRCKB,0%
same,%Inh,MST1R,41%
same,%Inh,MST1,0%
same,%Inh,MST2,0%
same,%Inh,MST3,0%
same,%Inh,MST4,0%
Cn1ccc2ncnc(Oc3ccc(NC(=O)Nc4cc(C(C)(C)C)on4)c(Cl)c3)c21,%Inh,MEK5,71%
same,%Inh,MEK6,7%
same,%Inh,MELK,20%
same,%Inh,MERTK,94.8%
same,%Inh,MET; [1],48%
same,%Inh,MINK,91.6%
same,%Inh,MKK7,0%
same,%Inh,MKNK1,3%
same,%Inh,MKNK2,90%
same,%Inh,MLCK,7%
same,%Inh,MLK1,11%
same,%Inh,MLK2,21%
same,%Inh,MLK3,0%
same,%Inh,MRCKA,13%
same,%Inh,MRCKB,0%
same,%Inh,MST1R,73%
same,%Inh,MST1,0%
same,%Inh,MST2,0%
same,%Inh,MST3,6%
same,%Inh,MST4,0%
CC(=O)Nc1ccc(-c2cc3ncnc(SCC(=O)O)c3s2)cc1,%Inh,MEK5,17%
same,%Inh,MEK6,20%
same,%Inh,MELK,0%
same,%Inh,MERTK,0%
same,%Inh,MET; [1],0%
same,%Inh,MINK,25%
same,%Inh,MKK7,0%
same,%Inh,MKNK1,0%
same,%Inh,MKNK2,0%
same,%Inh,MLCK,40%
same,%Inh,MLK1,0%
same,%Inh,MLK2,18%
same,%Inh,MLK3,0%
same,%Inh,MRCKA,0%
same,%Inh,MRCKB,0%
same,%Inh,MST1R,25%
same,%Inh,MST1,2%
same,%Inh,MST2,16%
same,%Inh,MST3,24%
same,%Inh,MST4,2%
O=C1NCCc2[nH]c(-c3ccncc3)cc21,%Inh,MEK5,35%
same,%Inh,MEK6,25%
same,%Inh,MELK,21%
same,%Inh,MERTK,0%
same,%Inh,MET; 1 µM,33%
same,%Inh,MINK,55%
same,%Inh,MKK7,0%
same,%Inh,MKNK1,13%
same,%Inh,MKNK2,23%
same,%Inh,MLCK,58%
same,%Inh,MLK1,0%
same,%Inh,MLK2,0%
same,%Inh,MLK3,13%
same,%Inh,MRCKA,0%
same,%Inh,MRCKB,0%
same,%Inh,MST1R,51%
same,%Inh,MST1,3%
same,%Inh,MST2,20%
same,%Inh,MST3,23%
same,%Inh,MST4,0%
